SMILES strings stand for the structures. This is part of a sample that, as a whole, favours compounds with a hit. Of some 83,000 tested, about 20% had one in any assay.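 Treatment: one concentration, 48 hours, 96-well format. Scoring: percent growth, with anything below 10 considered active.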 Unmarked numbers belong to inactive results. The source made the active and inactive calls.

Test systems include NCI-H23 lung; NCI-H226 lung; NCI-H322M lung; HOP-62 NSCLC; NCI-H460 lung; HOP-92 NSCLC; NCI-H522 lung; A549/ATCC NSCLC; 786-0 renal; COLO 205 colon; DU-145 prostate; K-562 leukemia; MALME-3M melanoma; MDA-MB-231 breast; RXF 393 renal; SF-268 CNS; SF-295 CNS; SF-539 CNS; UACC-257 melanoma; M14 melanoma.
Common to all, as to assay: NCI-60 one-dose screen, 48 h (100 = growth as untreated, 0 = no growth, -100 = all killed)
What all share (details): 10 µM unless noted

On to `C#COc1cccc(Nc2ncnc3cc(NC(=O)[C@H](C)Cl)ccc23)c1`, for which the growth in the assay with NCI-H23 lung is 18.5% [6.25 µM]; in the assay with NCI-H226 lung it was 41.7% [6.25 µM]; in the assay with NCI-H322M lung it was 30% [6.25 µM]; with HOP-62 NSCLC it was 7.33% [6.25 µM] (active); in the assay with NCI-H460 lung, 3.29% [6.25 µM] (active); in the assay with HOP-92 NSCLC, 81.5% [6.25 µM]. In addition, the growth with NCI-H522 lung is -46.2% [6.25 µM] (active); in the assay with A549/ATCC NSCLC, 2.95% [6.25 µM] (active); in the assay with 786-0 renal, 14.2% [6.25 µM]; with COLO 205 colon it was 12.2% [6.25 µM]; with DU-145 prostate it was 20.3% [6.25 µM]; in the assay on K-562 leukemia it was 99.7% [6.25 µM]. Further, the growth with MALME-3M melanoma was 37.5% [6.25 µM]; in the assay with MDA-MB-231 breast, 19.1% [6.25 µM]; in the assay on RXF 393 renal, 15.5% [6.25 µM]; in the assay on SF-268 CNS, 27.7% [6.25 µM]; in the assay with SF-295 CNS, 1.61% [6.25 µM] (active); in the assay on SF-539 CNS, 0.539% [6.25 µM] (active). Also, the growth with UACC-257 melanoma is 21.2% [6.25 µM]; in the assay on M14 melanoma, 11.7% [6.25 µM].

For the compound `CNC(=O)c1cc(Oc2ccc3c(c2)sc2nc(-c4ccc(Cl)c(C(F)(F)F)c4)cn23)ccn1`, the growth was 53% in the assay with NCI-H23 lung; 52.6% with NCI-H226 lung; 88.5% in the assay with NCI-H322M lung; 75.9% in the assay with HOP-62 NSCLC; 51.3% in the assay with NCI-H460 lung; 73.1% with HOP-92 NSCLC. Besides, the growth was 42.6% in the assay on NCI-H522 lung; 61% in the assay with A549/ATCC NSCLC; 68.6% in the assay on 786-0 renal; 58.4% in the assay with COLO 205 colon; 74% in the assay with DU-145 prostate; 30% in the assay on K-562 leukemia. Also, the growth was 47.4% in the assay with MALME-3M melanoma; 77.1% in the assay with MDA-MB-231 breast; 87.1% in the assay on RXF 393 renal; 73.7% in the assay with SF-268 CNS; 48.5% in the assay with SF-295 CNS; 64.4% in the assay on SF-539 CNS. In addition, the growth with UACC-257 melanoma is 35.9%; in the assay on M14 melanoma it was 69.5%.

For the compound `COc1cc(OC)c2c(=O)c3c(CC=C(C)C)cc(OC)c(O)c3oc2c1`, the growth in the assay with NCI-H23 lung was 93.7%; with NCI-H226 lung, 99.3%; with NCI-H322M lung it was 83.7%; in the assay with HOP-62 NSCLC, 89.1%; with NCI-H460 lung it was 99.2%; with HOP-92 NSCLC, 77%. The growth with NCI-H522 lung is 53%; in the assay on A549/ATCC NSCLC it was 90.8%; in the assay on 786-0 renal, 90.1%; in the assay on COLO 205 colon, 111%; in the assay with DU-145 prostate, 85%; in the assay with K-562 leukemia, 61.4%. Besides, the growth with MALME-3M melanoma is 114%; in the assay on MDA-MB-231 breast, 91.1%; in the assay with RXF 393 renal, 100%; with SF-268 CNS, 93.6%; with SF-295 CNS it was 89.7%; in the assay with SF-539 CNS it was 91.4%. The growth is 107% in the assay with UACC-257 melanoma and 91% in the assay on M14 melanoma.

In the case of `O=C(C1=Cc2cc3ccccc3n2Cc2cnnn21)c1ccc(F)cc1`, the growth is 98.9% in the assay with NCI-H23 lung; 98.8% in the assay with NCI-H226 lung; 99.1% with NCI-H322M lung; 109% in the assay on HOP-62 NSCLC; 106% in the assay on NCI-H460 lung; 102% in the assay on HOP-92 NSCLC. The growth was 91.3% in the assay with NCI-H522 lung; 96.3% with A549/ATCC NSCLC; 99.1% with 786-0 renal; 117% in the assay with COLO 205 colon; 97.7% in the assay with DU-145 prostate; 87.4% with K-562 leukemia. The growth with MALME-3M melanoma is 101%; in the assay on MDA-MB-231 breast it was 105%; in the assay on RXF 393 renal it was 103%; in the assay with SF-268 CNS, 100%; with SF-295 CNS it was 97.8%; in the assay with SF-539 CNS, 101%. Moreover, the growth with UACC-257 melanoma and with M14 melanoma was 107% each time.

`CCSc1ccnc(N)n1`: the growth is 120% in the assay with NCI-H23 lung; 101% in the assay with NCI-H226 lung; 106% in the assay on NCI-H322M lung; 94% with HOP-62 NSCLC; 113% in the assay on NCI-H460 lung; 98% with HOP-92 NSCLC. Moreover, the growth in the assay with NCI-H522 lung was 105%; in the assay on A549/ATCC NSCLC, 118%; in the assay on 786-0 renal it was 98.3%; in the assay on COLO 205 colon it was 125%; in the assay on DU-145 prostate it was 105%; with K-562 leukemia it was 121%. In addition, the growth in the assay with MALME-3M melanoma was 86.3%; in the assay on MDA-MB-231 breast it was 104%; in the assay with RXF 393 renal it was 125%; in the assay with SF-268 CNS, 93.9%; in the assay on SF-295 CNS it was 105%; in the assay with SF-539 CNS, 105%. For the same compound, the growth in the assay on UACC-257 melanoma was 102%; in the assay on M14 melanoma, 112%.

As for `COCCOC(C)C(/C=N/NC(N)=S)=N/NC(N)=S` (stereo not given), the growth with NCI-H23 lung was 49.8%; with NCI-H226 lung it was 72.2%; in the assay with NCI-H322M lung, 89.8%; with HOP-62 NSCLC it was 72.4%; in the assay on NCI-H460 lung, 85.8%; in the assay with HOP-92 NSCLC, 101%. Moreover, the growth in the assay with NCI-H522 lung was 94.5%; in the assay on A549/ATCC NSCLC, 78.3%; with 786-0 renal it was 99.3%; with COLO 205 colon it was 90.6%; with DU-145 prostate, 102%; in the assay on K-562 leukemia, 37.6%. The growth is 94.3% in the assay with MALME-3M melanoma; 68% in the assay with MDA-MB-231 breast; 97.2% in the assay on RXF 393 renal; 83.4% in the assay with SF-268 CNS; 76.2% in the assay with SF-295 CNS; 91.9% with SF-539 CNS. In addition, the growth was 34.5% with UACC-257 melanoma and 65.5% with M14 melanoma.

For `CC1=Nc2cnc(Nc3ccc(N4CCCCC4)cc3)nc2Nc2ccccc21`, the growth with NCI-H23 lung was 67.1%; in the assay on NCI-H226 lung, 76.6%; in the assay on NCI-H322M lung it was 75.7%; in the assay with HOP-62 NSCLC, 94.4%; in the assay with NCI-H460 lung, 86.8%; in the assay with HOP-92 NSCLC it was 60.9%. The growth in the assay on NCI-H522 lung was 40%; in the assay with A549/ATCC NSCLC, 79.8%; with 786-0 renal it was 51.8%; in the assay on COLO 205 colon it was 81.3%; in the assay with DU-145 prostate, 79.8%; in the assay on K-562 leukemia it was 34.7%. The growth in the assay on MALME-3M melanoma is 88.5%; with MDA-MB-231 breast, 60.4%; in the assay on RXF 393 renal, 68%; in the assay on SF-268 CNS, 91.2%; in the assay on SF-295 CNS it was 83.8%; in the assay with SF-539 CNS, 79.9%. The growth in the assay on UACC-257 melanoma was 93.8%; in the assay with M14 melanoma, 71.5%.

(Values after PubChem BioAssay (NCI).)
